This is an account of results in paper PMC11006913.

Residue numbers refer to the chain shown, from its start.

What all share (assay): PBM; 200 nM protein, PBS
Common to all, as to details: dsDNA, one strand shown

Test [1] concerns the target T1, NKX2-4 (Homo sapiens, UniProt Q9H2Z4 175-261, P217L).
T1 sequence: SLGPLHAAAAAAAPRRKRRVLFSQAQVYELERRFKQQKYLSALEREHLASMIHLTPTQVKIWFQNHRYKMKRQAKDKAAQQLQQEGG

Test [2] concerns the target T2, NKX2-4 (Homo sapiens, UniProt Q9H2Z4 175-261, T231S).
T2 sequence: T1 sequence with L43P, T57S

In test [3] the target is T3, NKX2-4 (Homo sapiens, UniProt Q9H2Z4 175-261).
T3 sequence: T1 sequence with L43P

For test [4], the target named is T4, NKX2-4 (Homo sapiens, UniProt Q9H2Z4 175-261, R246Q).
T4 sequence: T1 sequence with L43P, R72Q

The target of test [5] is VAX1 (Homo sapiens, UniProt Q5SQQ9 86-172).
Chain of VAX1 (Homo sapiens, UniProt Q5SQQ9 86-172) (Q5SQQ9 86-172): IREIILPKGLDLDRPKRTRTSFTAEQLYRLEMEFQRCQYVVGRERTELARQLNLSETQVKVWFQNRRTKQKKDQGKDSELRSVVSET
For test [6], the target named is VAX1 (Homo sapiens, UniProt Q5SQQ9 86-172, T142I).
Chain of VAX1 (Homo sapiens, UniProt Q5SQQ9 86-172, T142I) (Q5SQQ9 86-172 T142I): as the sequence (Q5SQQ9 86-172) above, with T57I counted along it
Test [7] addresses VAX1 (Homo sapiens, UniProt Q5SQQ9 86-172, K157R).
For test [8], the target named is T5, NKX2-6 (Homo sapiens, UniProt A6NCS4 118-204, R150C).
T5 sequence: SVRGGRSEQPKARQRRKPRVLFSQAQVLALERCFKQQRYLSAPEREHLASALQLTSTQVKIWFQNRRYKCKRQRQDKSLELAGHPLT

Test [9] addresses PROP1 (Homo sapiens, UniProt O75360 56-141).
Test [10] has as its target PROP1 (Homo sapiens, UniProt O75360 56-141, R99H).
Test [11] concerns the target PROP1 (Homo sapiens, UniProt O75360 56-141, F88S).
Test [12] deals with T6, NKX2-6 (Homo sapiens, UniProt A6NCS4 118-204).
T6 sequence: T5 sequence with C33R

Test [13] addresses T7, NKX2-6 (Homo sapiens, UniProt A6NCS4 118-204, F151L).
T7 sequence: T5 sequence with C33R, F34L

The target of test [14] is NKX3-2 (Homo sapiens, UniProt P78367 192-278, P234S).
Chain of NKX3-2 (Homo sapiens, UniProt P78367 192-278, P234S) (P78367 192-278 P234S): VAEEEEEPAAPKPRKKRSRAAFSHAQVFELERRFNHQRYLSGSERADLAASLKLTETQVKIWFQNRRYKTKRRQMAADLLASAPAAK
Test [15] concerns the target NKX3-2 (Homo sapiens, UniProt P78367 192-278).
For another test, the target named is ALX1 (Homo sapiens, UniProt Q15699 118-204).
Chain of ALX1 (Q15699 118-204): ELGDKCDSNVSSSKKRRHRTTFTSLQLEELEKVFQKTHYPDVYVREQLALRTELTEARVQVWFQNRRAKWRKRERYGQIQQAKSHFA

Chain of VAX1 (Homo sapiens, UniProt Q5SQQ9 86-172, K157R) (Q5SQQ9 86-172 K157R): as the sequence (Q5SQQ9 86-172) above, with K72R counted along it
Chain of NKX3-2 (Homo sapiens, UniProt P78367 192-278) (P78367 192-278): as the sequence (P78367 192-278 P234S) above, with S43P counted along it
Chain of PROP1 (Homo sapiens, UniProt O75360 56-141, F88S) (O75360 56-141 F88S): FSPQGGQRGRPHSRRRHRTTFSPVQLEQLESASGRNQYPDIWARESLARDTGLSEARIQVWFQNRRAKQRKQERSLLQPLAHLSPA
Chain of PROP1 (Homo sapiens, UniProt O75360 56-141) (O75360 56-141): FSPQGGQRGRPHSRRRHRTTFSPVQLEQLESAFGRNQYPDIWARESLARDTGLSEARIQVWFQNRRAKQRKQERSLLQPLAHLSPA
Chain of PROP1 (Homo sapiens, UniProt O75360 56-141, R99H) (O75360 56-141 R99H): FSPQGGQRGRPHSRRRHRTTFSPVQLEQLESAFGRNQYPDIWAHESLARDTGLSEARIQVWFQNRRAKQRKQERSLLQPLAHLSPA

As to CAAACCCG, the binding signal in the test with NKX2-4 [1] is 9.56 upbm affinity estimate (log intensity, higher = more binding, comparable within an allelic series); with NKX2-4 [2] it was 9.55 upbm affinity estimate (log intensity, higher = more binding, comparable within an allelic series); with NKX2-4 [3] it was 9.55 upbm affinity estimate (log intensity, higher = more binding, comparable within an allelic series); with NKX2-4 [4] it was 9.6 upbm affinity estimate (log intensity, higher = more binding, comparable within an allelic series).
CCCCGCCG: the binding signal with NKX2-4 [1] was 9.51 upbm affinity estimate (log intensity, higher = more binding, comparable within an allelic series); with NKX2-4 [2], 9.45 upbm affinity estimate (log intensity, higher = more binding, comparable within an allelic series); with NKX2-4 [3], 9.54 upbm affinity estimate (log intensity, higher = more binding, comparable within an allelic series); with NKX2-4 [4], 9.57 upbm affinity estimate (log intensity, higher = more binding, comparable within an allelic series).
Turning to CGATCGCA, the binding signal was 9.9 upbm affinity estimate (log intensity, higher = more binding, comparable within an allelic series) with NKX2-4 [1]; 9.92 upbm affinity estimate (log intensity, higher = more binding, comparable within an allelic series) in the test with NKX2-4 [2]; 9.93 upbm affinity estimate (log intensity, higher = more binding, comparable within an allelic series) in the test with NKX2-4 [3]; 9.97 upbm affinity estimate (log intensity, higher = more binding, comparable within an allelic series) with NKX2-4 [4].
CCCGGCAG: the binding signal with NKX2-4 [1] is 9.62 upbm affinity estimate (log intensity, higher = more binding, comparable within an allelic series); in the test with NKX2-4 [2], 9.52 upbm affinity estimate (log intensity, higher = more binding, comparable within an allelic series); in the test with NKX2-4 [3] it was 9.63 upbm affinity estimate (log intensity, higher = more binding, comparable within an allelic series); with NKX2-4 [4] it was 9.61 upbm affinity estimate (log intensity, higher = more binding, comparable within an allelic series); in the test with VAX1 [5] it was 7.23 upbm affinity estimate (log intensity, higher = more binding, comparable within an allelic series); with VAX1 [6] it was 7.18 upbm affinity estimate (log intensity, higher = more binding, comparable within an allelic series). The binding signal with VAX1 [7] was 7.28 upbm affinity estimate (log intensity, higher = more binding, comparable within an allelic series).
In the case of CGGTCGAC, the binding signal with NKX2-4 [1] was 9.4 upbm affinity estimate (log intensity, higher = more binding, comparable within an allelic series); with NKX2-4 [2] it was 9.24 upbm affinity estimate (log intensity, higher = more binding, comparable within an allelic series); in the test with NKX2-4 [3], 9.3 upbm affinity estimate (log intensity, higher = more binding, comparable within an allelic series); with NKX2-4 [4], 9.39 upbm affinity estimate (log intensity, higher = more binding, comparable within an allelic series); with VAX1 [5], 7.17 upbm affinity estimate (log intensity, higher = more binding, comparable within an allelic series); in the test with VAX1 [6], 7.28 upbm affinity estimate (log intensity, higher = more binding, comparable within an allelic series). Moreover, in the test with VAX1 [7], the binding signal is 7.34 upbm affinity estimate (log intensity, higher = more binding, comparable within an allelic series).
Regarding GTCTCGCA, the binding signal in the test with NKX2-4 [1] was 9.7 upbm affinity estimate (log intensity, higher = more binding, comparable within an allelic series); with NKX2-4 [2], 9.57 upbm affinity estimate (log intensity, higher = more binding, comparable within an allelic series); with NKX2-4 [3] it was 9.65 upbm affinity estimate (log intensity, higher = more binding, comparable within an allelic series); with NKX2-4 [4], 9.64 upbm affinity estimate (log intensity, higher = more binding, comparable within an allelic series).
In the case of CAGTGACC, the binding signal in the test with NKX2-4 [1] was 9.77 upbm affinity estimate (log intensity, higher = more binding, comparable within an allelic series); in the test with NKX2-4 [2] it was 9.84 upbm affinity estimate (log intensity, higher = more binding, comparable within an allelic series); with NKX2-4 [3], 9.8 upbm affinity estimate (log intensity, higher = more binding, comparable within an allelic series); with NKX2-4 [4] it was 9.7 upbm affinity estimate (log intensity, higher = more binding, comparable within an allelic series).
For ACAAGTAC, the binding signal in the test with NKX2-4 [1] was 12.5 upbm affinity estimate (log intensity, higher = more binding, comparable within an allelic series); with NKX2-4 [2], 12.9 upbm affinity estimate (log intensity, higher = more binding, comparable within an allelic series); in the test with NKX2-6 [8], 11.6 upbm affinity estimate (log intensity, higher = more binding, comparable within an allelic series); in the test with NKX2-4 [4], 12.9 upbm affinity estimate (log intensity, higher = more binding, comparable within an allelic series).
Turning to CCCGGTGC, the binding signal with NKX2-4 [1] was 9.16 upbm affinity estimate (log intensity, higher = more binding, comparable within an allelic series); with NKX2-4 [2] it was 9.15 upbm affinity estimate (log intensity, higher = more binding, comparable within an allelic series); in the test with NKX2-4 [3], 9.25 upbm affinity estimate (log intensity, higher = more binding, comparable within an allelic series); with NKX2-4 [4] it was 9.25 upbm affinity estimate (log intensity, higher = more binding, comparable within an allelic series); with PROP1 [9] it was 6.92 upbm affinity estimate (log intensity, higher = more binding, comparable within an allelic series); with PROP1 [10], 6.73 upbm affinity estimate (log intensity, higher = more binding, comparable within an allelic series). Also, the binding signal with PROP1 [11] was 6.51 upbm affinity estimate (log intensity, higher = more binding, comparable within an allelic series).
In the case of CACGCACG, the binding signal in the test with NKX2-4 [1] is 9.72 upbm affinity estimate (log intensity, higher = more binding, comparable within an allelic series); in the test with NKX2-4 [2] it was 9.75 upbm affinity estimate (log intensity, higher = more binding, comparable within an allelic series); with NKX2-4 [3] it was 9.72 upbm affinity estimate (log intensity, higher = more binding, comparable within an allelic series); with NKX2-4 [4] it was 9.75 upbm affinity estimate (log intensity, higher = more binding, comparable within an allelic series).
Take AAGTGGAA: the binding signal in the test with NKX2-4 [1] was 12.4 upbm affinity estimate (log intensity, higher = more binding, comparable within an allelic series); with NKX2-6 [8], 11.6 upbm affinity estimate (log intensity, higher = more binding, comparable within an allelic series); with NKX2-6 [12], 13.3 upbm affinity estimate (log intensity, higher = more binding, comparable within an allelic series); in the test with NKX2-4 [4], 12.9 upbm affinity estimate (log intensity, higher = more binding, comparable within an allelic series); with NKX2-6 [13], 10.6 upbm affinity estimate (log intensity, higher = more binding, comparable within an allelic series).
With GAGTGTCC, the binding signal in the test with NKX2-4 [1] is 11.9 upbm affinity estimate (log intensity, higher = more binding, comparable within an allelic series); with NKX2-4 [2], 12.2 upbm affinity estimate (log intensity, higher = more binding, comparable within an allelic series); with NKX2-4 [3], 11.8 upbm affinity estimate (log intensity, higher = more binding, comparable within an allelic series); with NKX2-4 [4] it was 12.2 upbm affinity estimate (log intensity, higher = more binding, comparable within an allelic series).
ACCACTCA: the binding signal with NKX2-4 [1] is 12.4 upbm affinity estimate (log intensity, higher = more binding, comparable within an allelic series); with NKX2-4 [2], 12.8 upbm affinity estimate (log intensity, higher = more binding, comparable within an allelic series); in the test with NKX2-4 [3], 12.3 upbm affinity estimate (log intensity, higher = more binding, comparable within an allelic series); with NKX2-4 [4], 12.8 upbm affinity estimate (log intensity, higher = more binding, comparable within an allelic series); with NKX3-2 [14], 12.5 upbm affinity estimate (log intensity, higher = more binding, comparable within an allelic series); in the test with NKX3-2 [15], 12.6 upbm affinity estimate (log intensity, higher = more binding, comparable within an allelic series).
Consider ACACTCAA, for which the binding signal in the test with NKX2-4 [1] is 12.5 upbm affinity estimate (log intensity, higher = more binding, comparable within an allelic series); in the test with NKX2-4 [2], 12.8 upbm affinity estimate (log intensity, higher = more binding, comparable within an allelic series); with NKX2-4 [3], 12.3 upbm affinity estimate (log intensity, higher = more binding, comparable within an allelic series); in the test with NKX2-4 [4], 12.8 upbm affinity estimate (log intensity, higher = more binding, comparable within an allelic series); with NKX2-6 [13], 10.6 upbm affinity estimate (log intensity, higher = more binding, comparable within an allelic series).
Take CCCTGCAG: the binding signal in the test with NKX2-4 [1] was 9.9 upbm affinity estimate (log intensity, higher = more binding, comparable within an allelic series); in the test with NKX2-4 [2], 9.92 upbm affinity estimate (log intensity, higher = more binding, comparable within an allelic series); with NKX2-4 [3], 9.89 upbm affinity estimate (log intensity, higher = more binding, comparable within an allelic series); with NKX2-4 [4], 9.93 upbm affinity estimate (log intensity, higher = more binding, comparable within an allelic series).
Take CACTCAAA: the binding signal in the test with NKX2-4 [1] was 12.4 upbm affinity estimate (log intensity, higher = more binding, comparable within an allelic series); in the test with NKX3-2 [14], 12.3 upbm affinity estimate (log intensity, higher = more binding, comparable within an allelic series); with NKX3-2 [15], 12.3 upbm affinity estimate (log intensity, higher = more binding, comparable within an allelic series).
On to ACTCTTAA, for which the binding signal was 12.4 upbm affinity estimate (log intensity, higher = more binding, comparable within an allelic series) with NKX2-4 [1] and 8.51 upbm affinity estimate (log intensity, higher = more binding, comparable within an allelic series) in the test with ALX1.
CATCGCGA: the binding signal is 9.66 upbm affinity estimate (log intensity, higher = more binding, comparable within an allelic series) with NKX2-4 [1]; 9.66 upbm affinity estimate (log intensity, higher = more binding, comparable within an allelic series) in the test with NKX2-4 [2]; 9.73 upbm affinity estimate (log intensity, higher = more binding, comparable within an allelic series) in the test with NKX2-4 [3]; 9.58 upbm affinity estimate (log intensity, higher = more binding, comparable within an allelic series) with NKX2-4 [4].
CTGAAAAG: the binding signal was 11 upbm affinity estimate (log intensity, higher = more binding, comparable within an allelic series) in the test with NKX2-4 [1]; 10.8 upbm affinity estimate (log intensity, higher = more binding, comparable within an allelic series) with NKX2-4 [3]; 11.1 upbm affinity estimate (log intensity, higher = more binding, comparable within an allelic series) with NKX2-4 [4].
On to CCGCTACC, for which the binding signal with NKX2-4 [1] is 9.71 upbm affinity estimate (log intensity, higher = more binding, comparable within an allelic series); in the test with NKX2-4 [2], 9.7 upbm affinity estimate (log intensity, higher = more binding, comparable within an allelic series); with NKX2-4 [3] it was 9.66 upbm affinity estimate (log intensity, higher = more binding, comparable within an allelic series); with NKX2-4 [4], 9.79 upbm affinity estimate (log intensity, higher = more binding, comparable within an allelic series).
As to AACTCTTG, the binding signal with NKX2-4 [1] is 11.7 upbm affinity estimate (log intensity, higher = more binding, comparable within an allelic series); with NKX2-4 [2] it was 11.8 upbm affinity estimate (log intensity, higher = more binding, comparable within an allelic series); with NKX2-4 [3], 11.6 upbm affinity estimate (log intensity, higher = more binding, comparable within an allelic series); with NKX2-4 [4], 12 upbm affinity estimate (log intensity, higher = more binding, comparable within an allelic series).
For the sequence ACTATAAG, the binding signal is 11.5 upbm affinity estimate (log intensity, higher = more binding, comparable within an allelic series) with NKX2-4 [1]; 11.4 upbm affinity estimate (log intensity, higher = more binding, comparable within an allelic series) with NKX2-4 [3]; 11.8 upbm affinity estimate (log intensity, higher = more binding, comparable within an allelic series) in the test with NKX2-4 [4].
Regarding GGCAGTCA, the binding signal is 10.1 upbm affinity estimate (log intensity, higher = more binding, comparable within an allelic series) with NKX2-4 [1]; 10 upbm affinity estimate (log intensity, higher = more binding, comparable within an allelic series) with NKX2-4 [2]; 9.98 upbm affinity estimate (log intensity, higher = more binding, comparable within an allelic series) with NKX2-4 [3]; 10.1 upbm affinity estimate (log intensity, higher = more binding, comparable within an allelic series) in the test with NKX2-4 [4].
As for CTTGAGGA, the binding signal was 11.9 upbm affinity estimate (log intensity, higher = more binding, comparable within an allelic series) with NKX2-4 [1]; 12.3 upbm affinity estimate (log intensity, higher = more binding, comparable within an allelic series) with NKX2-4 [2]; 11.8 upbm affinity estimate (log intensity, higher = more binding, comparable within an allelic series) in the test with NKX2-4 [3]; 12.2 upbm affinity estimate (log intensity, higher = more binding, comparable within an allelic series) with NKX2-4 [4].
